Screen size: about 48,000 compounds; about 13,000 (27%) showed an effect of 50% or more. Some of the results follow.
System: Wolbachia pipientis
Assay: Anti-Wolbachia Cell-Based Screen
Assay type: functional
Design: scale not given: in the data most compounds retested in dose-response had high values
Details: 5 µM

First: CC(=O)N[C@@H]1CN(C2CCN(c3cccc(Cl)c3)CC2)C[C@H]1C(C)C
Second: Cl.O=C(CN1CCC[C@H]1C(=O)O)NCCOc1cccc(Cl)c1
The “Percent Effect” value of the first is higher: 15.95% for the first, -9.308% for the second.

Going from Cc1nc(S(=O)(=O)NCCC(=O)NCc2ccsc2)cn1C to Cc1ccc(OCC(=O)NS(=O)(=O)c2cccnc2)cc1C, the “Percent Effect” value rises from -10.44% to -7.985%.

First: COCCC1(CO)CCCN(C(=O)c2cc(C#N)c(=O)[nH]c2C)C1 (configuration not stated)
Second: Cc1c[nH]c(C(=O)N2CCC(c3nnc(CN(C)CCO)n3C)CC2)c1
The “Percent Effect” value of the first is higher: 6.218% for the first, -9.354% for the second.

Compared with CC(C)C1CN(C(=O)c2csc(CN(C)C)n2)CCC(=O)N1CC1CC1 (configuration not stated), CNc1nc(C(=O)N2C[C@H]3CC[C@@H]2CN(S(C)(=O)=O)C3)cs1 is higher in “Percent Effect” value: -2.363% for the first, -0.32% for the second.

First: Cl.Cn1nc(C2CCCN(Cc3cccs3)C2)c2nccnc21 (configuration not stated)
Second: Cn1nc(C2CCCN(Cc3ccsc3)C2)c2nccnc21 (configuration not stated)
The “Percent Effect” value of the first is higher: 122.9% for the first, -5.788% for the second.

Going from Cc1ccc(CN2CCCC(c3nnc(CN4CCCCC4)n3C)C2)s1 (configuration not stated) to Cc1ccc(CN2CCCC(c3nnc(CN4CCCC4)n3C)C2)s1 (configuration not stated), the “Percent Effect” value rises from 9.152% to 10.41%.

Compared with Cl.Cn1nc(C2CCCN(Cc3ccccc3)C2)c2nccnc21 (configuration not stated), COc1cccc(CN2CCCC(c3nn(C)c4nccnc34)C2)c1.Cl (configuration not stated) is lower in “Percent Effect” value: 128.3% for the first, 110.8% for the second.

First: Cc1ccc(CN2CCCC(c3nn(C)c4nccnc34)C2)s1 (configuration not stated)
Second: Cc1cc(C)c2nc(CN3CCCC(c4cc[nH]n4)C3)cc(O)c2c1 (configuration not stated)
The “Percent Effect” value of the first is higher: 125.3% for the first, 54.67% for the second.

Compared with c1ccc(CCN2CCCC(Cn3ccnc3)C2)cc1 (configuration not stated), Cc1nc(C)n(CC2CCCN(c3ccnc(-c4ccccc4)n3)C2)n1 (configuration not stated) is lower in “Percent Effect” value: -0.01768% for the first, -14.72% for the second.

Compared with CC(C)n1nc2c(cc1=O)CN(Cc1nnc(C3CC3)o1)CC2, CCc1cc(C(=O)N2CCCC2c2nc(O)cc(CC)n2)on1 (configuration not stated) is higher in “Percent Effect” value: 15.52% for the first, 115.5% for the second.

First: CCc1cc(NCCNC(C)=O)nc(N2CCOCC2)n1
Second: CCC(C)(CNC(=O)Nc1nncs1)N1CCOCC1 (configuration not stated)
The “Percent Effect” value of the first is lower: -17.29% for the first, -7.544% for the second.

Going from CC1CCc2nc(O)c(C(=O)NCCc3cccs3)cc2C1 (configuration not stated) to Cc1occc1C(=O)NCC(=O)NCCOc1cccc(Cl)c1, the “Percent Effect” value rises from -7.543% to 23.6%.

First: CCc1nnc(C(C)N(C)Cc2c(C)nn(-c3ccccc3)c2C)o1 (configuration not stated)
Second: CCc1noc(CN2CCCC2C(=O)OCc2ccccc2)n1 (configuration not stated)
The “Percent Effect” value of the first is lower: 1.844% for the first, 6.169% for the second.

Compared with CCn1cc(CN2CCCC2c2nc(C(C)C)no2)cc1C#N (configuration not stated), CCc1cc(O)nc(C2CCCN2C(=O)c2cc(C)no2)n1 (configuration not stated) is lower in “Percent Effect” value: -5.015% for the first, -6.64% for the second.

Going from Cc1cccc(NC(=O)CNC(=O)Cn2ncc(Cl)c(Cl)c2=O)c1C to CNC(=O)NC(=O)CCSc1ccccc1C, the “Percent Effect” value falls from -3.817% to -14.48%.

Going from COc1ccsc1C(=O)N1CCCC1c1c(C)nn(C)c1OC (configuration not stated) to COc1c(C2CCCN2C(=O)c2scnc2C)c(C)nn1C (configuration not stated), the “Percent Effect” value rises from -20.58% to 97.95%.

First: Cc1ncsc1C(=O)N1CCCC1c1c(C)nn(C)c1Cl (configuration not stated)
Second: COc1c(C2CCCN2C(=O)c2sc(C)nc2C)c(C)nn1C (configuration not stated)
The “Percent Effect” value of the first is higher: 100% for the first, 94.35% for the second.

First: Clc1cccc2c3c([nH]c12)CCN(Cc1cc2n(n1)CCNC2)C3
Second: c1ccc(-c2nc3c(c(NCCn4cccc4)n2)CCNCC3)nc1
The “Percent Effect” value of the first is lower: -8.419% for the first, -2.581% for the second.

First: CC(C)Oc1cccc(CN(C)C(=O)Nc2cccn(C)c2=O)c1
Second: CN(CC(O)C1CC1)C(=O)Nc1ccc(F)c(-n2cccc2)c1 (configuration not stated)
The “Percent Effect” value of the first is lower: -28.92% for the first, 2.69% for the second.

Compared with Cc1ccc(Cl)c2c1C1(NC(=O)c3cccnc3N1)C(=O)N2 (configuration not stated), O=C(NCCOc1ncc(Cl)cc1Cl)c1ccncc1 is lower in “Percent Effect” value: -5.673% for the first, -15.07% for the second.

Going from O=C(CCn1cccn1)NCCOc1ccc2c(c1)OCO2 to c1cnn(CCNCCCOc2ccc3c(c2)OCO3)c1, the “Percent Effect” value falls from 104.8% to -9.966%.

Going from O=C(NCCCn1cccn1)C1(c2ccc(F)cc2)CC1 to O=C(NCCCn1cccn1)C1(c2ccc(Br)cc2)CC1, the “Percent Effect” value rises from -8.161% to -2.807%.

Compared with Cc1cnn(CCNCCCOc2ccc3c(c2)OCO3)c1, O=C(CCn1cccn1)NCCOc1cccc(Cl)c1 is higher in “Percent Effect” value: 2.747% for the first, 87.31% for the second.

Compared with O=C(C[S+]([O-])C1CCCC1)NCCOc1cccc(Cl)c1 (configuration not stated), O=C(CCn1cncn1)NCCOc1cccc(Cl)c1 is higher in “Percent Effect” value: -1.497% for the first, 114.1% for the second.

Compared with O=C(CCc1ccncc1)NCCOc1ncc(Cl)cc1Cl, O=C(CCn1cccn1)NCCOc1ncc(Cl)cc1Cl is higher in “Percent Effect” value: -8.284% for the first, 81.6% for the second.

First: O=C(CCS(=O)(=O)c1ccccc1)NCCCn1cccn1
Second: O=C(CCOc1ccc(Cl)cc1)NCCCn1cccn1
The “Percent Effect” value of the first is lower: 91.43% for the first, 101.2% for the second.

Going from CC(C)c1nc(CC(=O)Nc2nc(CN3CCCCCC3)cs2)cs1 to CCc1cc(O)nc(C2CCCN2C(=O)COC)n1 (configuration not stated), the “Percent Effect” value rises from 13.84% to 126%.

First: O=C(CN1CCOc2ccc(Cl)cc21)NCCCn1cccn1
Second: O=C(NCCCn1cccn1)C1COCC(=O)N1Cc1ccccc1 (configuration not stated)
The “Percent Effect” value of the first is higher: -8.926% for the first, -30.45% for the second.

Going from CC(C(=O)NCCOc1cccc(Cl)c1)n1cncn1 (configuration not stated) to N#Cc1ccc(OCCNc2cccc(C(=O)N3CCOCC3)c2)cc1, the “Percent Effect” value falls from -0.6619% to -3.52%.

Compared with COc1ccc(S(=O)(=O)N2CCC(OCc3ccccn3)C2)cc1Br (configuration not stated), Cc1cc(C2CCCN(CCS(=O)(=O)c3ccccc3)C2)n[nH]1 (configuration not stated) is higher in “Percent Effect” value: 4.781% for the first, 111.9% for the second.

First: Cc1cc(C2CCCN(CCNS(=O)(=O)c3ccccc3)C2)n[nH]1 (configuration not stated)
Second: Cc1cc(C2CCCN(CCCS(=O)(=O)c3ccccc3)C2)n[nH]1 (configuration not stated)
The “Percent Effect” value of the first is higher: 94.49% for the first, -3.796% for the second.

Going from Cn1c(C2CC2)nc2c1CCN(CCS(=O)(=O)c1ccccc1)C2 to Cc1nc(C)n(CC2CCCN(c3ncnc4ccccc34)C2)n1 (configuration not stated), the “Percent Effect” value rises from -2.763% to 143.5%.

First: Cc1cc(N2CCC(N(C)Cc3cc(=O)c(O)co3)CC2)nc(C)n1
Second: COC1CCCN(Cc2cc(O)c3cc(C)cc(C)c3n2)C1 (configuration not stated)
The “Percent Effect” value of the first is higher: -0.2819% for the first, -4.558% for the second.

Compared with CCn1nc(C(=O)N2CCCC2c2noc(C)n2)ccc1=O (configuration not stated), CCc1nc(C2CCCN2C(=O)c2ccc(=O)n(CC)n2)no1 (configuration not stated) is lower in “Percent Effect” value: 2.469% for the first, -10.47% for the second.

Going from CCc1cc(O)nc(C2CCCN2C(=O)c2cc(CC)on2)n1 (configuration not stated) to CCc1nc(C2CCCN2C(=O)c2nccnc2N)no1 (configuration not stated), the “Percent Effect” value falls from 115.4% to -19.66%.

Compared with CCc1ccc(C(=O)NC2CCN(c3ccn(C)n3)C2)o1 (configuration not stated), Cc1ccc(CC(=O)N2CCC(Nc3ccc(C)nn3)CC2)cn1 is higher in “Percent Effect” value: -10.19% for the first, 105.9% for the second.

First: O=C(Nc1cc(C(F)(F)F)ccc1Cl)c1ccc(N2CCCC2)nn1
Second: COc1ccc(CC(=O)N2CCC(Nc3ccc(C)nn3)CC2)cc1
The “Percent Effect” value of the first is lower: 13.93% for the first, 95.7% for the second.

Going from CC(C)C(C#N)N1CCN(C(=O)c2cc(-c3ccccn3)no2)CC1 (configuration not stated) to CCN(CC)C(=O)[C@@H]1C[C@@H](n2cc(-c3ccccn3)nn2)CN1, the “Percent Effect” value rises from -9.203% to -7.154%.

Going from O=C(NCCn1cccc1)C1CCCN(C2CCCC2)C1 (configuration not stated) to CC(C)(NC(=O)C1CCN(C2CCCCC2)CC1)c1nnc(N)s1, the “Percent Effect” value rises from -8.525% to 3.743%.

First: CNC(=O)[C@@H]1C[C@@H](n2cc(-c3ccc(Cl)cc3)nn2)CN1
Second: CNC(=O)[C@@H]1C[C@H](n2cc(-c3ccc(Cl)cc3)nn2)CN1
The “Percent Effect” value of the first is higher: 111.1% for the first, 104.7% for the second.

First: CCN(CC)C(=O)[C@@H]1C[C@H](n2cc(-c3ccccn3)nn2)CN1
Second: CCN(CC)C(=O)[C@@H]1C[C@H](n2cc(-c3cccc(OC)c3)nn2)CN1
The “Percent Effect” value of the first is lower: -5.115% for the first, -3.277% for the second.

Compared with CCN(CC)C(=O)[C@@H]1C[C@@H](n2cc(-c3cccc(OC)c3)nn2)CN1, CN(Cc1ccco1)[C@@H]1CN(Cc2cnn(C)c2)[C@@H]2CCCO[C@H]12.O=C(O)C(F)(F)F.O=C(O)C(F)(F)F is higher in “Percent Effect” value: -2.078% for the first, 12.06% for the second.

First: Cc1nc2n(n1)CC(NCC(=O)NCCCOC(C)C)CC2 (configuration not stated)
Second: Cc1nc(C)n(CC2CCCN(c3ncnc4c3CCC4)C2)n1 (configuration not stated)
The “Percent Effect” value of the first is higher: -9.274% for the first, -12.81% for the second.

Compared with Cc1ccc(NC2CCN(C(=O)Cc3ccc(C#N)cc3)CC2)nn1, Cc1nc(C)n(CC2CCCN(c3ccc(C#N)cn3)C2)n1 (configuration not stated) is higher in “Percent Effect” value: -2.358% for the first, 123% for the second.

Compared with CCCNC(=O)CN1CCOC(c2ccc(Br)cc2)C1 (configuration not stated), Cc1cc(C)c2nc(CN3CC[C@@H](O)C3)cc(O)c2c1 is lower in “Percent Effect” value: -1.206% for the first, -21.84% for the second.

Going from Cn1cc(CN2C[C@H](N3CCOCC3)[C@@H]3OCCC[C@@H]32)cn1.O=C(O)C(F)(F)F.O=C(O)C(F)(F)F to CN(Cc1cccnc1)[C@@H]1CN(Cc2cnn(C)c2)[C@@H]2CCCO[C@H]12.O=C(O)C(F)(F)F.O=C(O)C(F)(F)F.O=C(O)C(F)(F)F.O=C(O)C(F)(F)F, the “Percent Effect” value rises from 9.025% to 88.39%.

Going from CN(Cc1cccnc1)[C@@H]1CN(Cc2nccn2C)[C@@H]2CCCO[C@H]12.O=C(O)C(F)(F)F.O=C(O)C(F)(F)F.O=C(O)C(F)(F)F.O=C(O)C(F)(F)F to CN(Cc1ccco1)[C@@H]1CN(Cc2nccn2C)[C@@H]2CCCO[C@H]12.O=C(O)C(F)(F)F.O=C(O)C(F)(F)F.O=C(O)C(F)(F)F, the “Percent Effect” value falls from 107.5% to -0.8776%.

Going from CCN(CC)[C@@H]1CN(Cc2nccn2C)[C@@H]2CCCO[C@H]12.O=C(O)C(F)(F)F.O=C(O)C(F)(F)F.O=C(O)C(F)(F)F to Cc1nc(C)n(CC2CCCN(c3ncnc4ccsc34)C2)n1 (configuration not stated), the “Percent Effect” value rises from -9.914% to -4.048%.

With c1cncc(-c2nc3c(c(NCC4(c5ccncc5)CC4)n2)CCC3)c1 the “Percent Effect” value was -14.36%.
